# Screens: PubChem, National Center for Advancing Translational Sciences (NCATS)
# Pf Dd2 growth: blocks in vitro growth of P. falciparum Dd2. P. falciparum Dd2 growth, SYBR Green, 72 h. Potency, µM (top dose mostly 28.9 µM), most hits filed as inhibitors. 120,000 tested, 4.3% active. AID 1347417; active = well fitted inhibition curve with a large enough effect; also: nearly all actives have a fitted effect of over 65% in size
#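 Readout: SYBR Green fluorescence, 485 nm excitation, 535 nm emission, after ~16 h lysis at 37C. Before that, Dd2-infected red cells (2.5% hematocrit) grew 72 h with compound, 29 uM top final concentration.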
# Numbers stand for hits; 0 = inactive; [ ] = dose if it differs, or a comment. The full list was thinned out, with hits kept by preference.
SMILES,Pf Dd2 growth
COc1ccc2c(CNCCc3cccs3)c(C(=O)O)n(Cc3cccc(F)c3)c2c1,0
C#CCNC(=O)C[C@@H]1C[C@@H](C(C)C)[C@H](CNS(=O)(=O)c2cccc(C#N)c2)C=C1C,11µM
CCOC(=O)C1CCN(C(=O)C2COC3(CCC(C)CC3)N2C(=O)c2cccc(C)c2)CC1 (stereo not drawn),0
CC1=NOC2(CCCN(C(=O)c3ccccn3)C2)C1 (stereo not drawn),0
Cc1cc(C(=O)NCC(F)(F)F)c2c(C3CCCN3)noc2n1 (stereo not drawn),0
CCn1cc(C(=O)NCc2ccc(C)cc2)c(=O)c2cc(S(=O)(=O)N3CCC(C)CC3)ccc21,0
CN(C)c1ccc(CNC(=O)C2CCN(Cc3cc4ccccc4n3Cc3ccccc3)CC2)cc1,11.2µM
CCOc1ccc(NC(=O)c2cc(S(=O)(=O)N3CCOCC3)ccc2F)cc1,0
Cc1ccc(-n2c3c(c(=O)[nH]c2=O)C(NS(=O)(=O)c2ccc(C)cc2)(C(F)(F)F)C(=O)N3)cc1 (stereo not drawn),0
O=C(CCCc1ccccc1)Nc1cccc(-c2nnc3n2CCCC3)c1,4.5µM
CCCN1CCCC12Cc1ccccc1CN(C(=O)CCNC(C)=O)C2 (stereo not drawn),0
CS(=O)(=O)c1ccc(OCC2(CNS(=O)(=O)c3ccc(F)cc3)C[C@@H](O)[C@@H](O)C2)cc1 (stereo partly drawn),0
O=C1NC2(CCCN([S+](=O)([O-])c3cccc(C(F)(F)F)c3)C2)COc2ccccc21 (stereo not drawn),0
COc1cccc(NC(=O)Cn2c(C)cc3nc4n(c(=O)c32)CCCC4)c1,0
COc1cc(Cl)ccc1OCc1nc2c(n1Cc1ccccc1)C(=O)N(Cc1ccccc1C#N)CCN2,0
COCCCNC(=O)CSc1nc2cc(OC)c(OC)cc2c2nc(-c3ccccc3)nn12,0
O=C(Nc1ccc2oc(-c3cccc(F)c3)nc2c1)c1ccc2ccccc2c1,1µM
CN1CCC2(C1)CN(CC1CCOCC1)c1ccc(C(=O)NCCOc3ccccc3)cc12 (stereo not drawn),0
CC1CCCCN1C(=O)CN1CCSc2ccccc21 (stereo not drawn),0
CC(C)(C)OC(=O)N1CCC(c2c(C(=O)NCc3ccco3)cnn2-c2ccccc2)CC1,10µM
CCOc1ccc(C(=O)NCCSc2c(C)[nH]c3ccccc23)cc1OCC,0
COc1ccc(-c2nc3c(c(SCC(=O)N(C)c4ccccc4)n2)Cc2cc(C)ccc2O3)cc1,0
Cc1nonc1CC(=O)N1CCC2(CCC(=O)N(CCc3ccncc3)C2)CC1,0
CN1C(=O)C2(Cc3ccccc31)CN(C(=O)c1ccc(Cl)cc1)C2,0
COC(=O)c1ccc2nc(C[C@@H]3C[C@@H](C(C)C)[C@H](CNC(=O)CCC(=O)O)C=C3C)[nH]c2c1,0
SMILES,Pf Dd2 growth
O=C(NCc1ccc(Cl)nc1)c1cccn2nccc12,0
CC(=O)N1CCC(C(=O)Nc2nc3c(s2)C[C@]2(C)CC[C@@H]4[C@H](OC(=O)[C@H]4C)[C@H]2[C@@H]3C)CC1,0
CN(C)C(=O)N1CCC2(C1)C(=O)N(CCc1ccccc1)c1ccccc12 (stereo not drawn),0
CCOC(=O)c1ccc(NC(=O)Cn2cccc2-c2nc(-c3ccc(OC)c(F)c3)no2)cc1,0
O=C1CC(c2ccccc2)N(S(=O)(=O)c2ccccc2)CCCCCN1 (stereo not drawn),0
CCOc1ccccc1NC(=O)C1=C(C)Nc2ncnn2C1c1ccc(C)o1 (stereo not drawn),0
CCOC(=O)c1cc(-c2ccccc2)n(CCC(=O)NCCc2cccc(C)c2)c1C,0
COc1cccc(OCc2nc3c(n2Cc2ccccc2)C(=O)N(CC2CCOCC2)CCN3)c1,11µM
COc1ccc2nc(CNC(=O)C3CCN(C(=O)C4CCC4)CC3)[nH]c2c1,0
CN1CCC(NC[C@H]2O[C@@H](CO)[C@@H](O)[C@@H]2N(C)Cc2ccccc2)CC1,0
CN(C1CCc2nn(C)c(=O)n2CC1)S(=O)(=O)c1ccc2c(c1)CCCC2 (stereo not drawn),0
O=C(C1CC1)N1CCC(OCCOc2cccnc2)CC1,0
CN(C)c1cnn(CC(=O)N2CCC(C(=O)N3CCOCC3)CC2)c(=O)c1,0
CCCn1cc(-c2ccncc2)cc1C(=O)N1CCN(C)CC1,0
CCN(C(=O)C1CCN(S(=O)(=O)c2cc(Br)cc3c2N(C(C)=O)CC3)CC1)c1cccc(C)c1,5µM
CCN(C(=O)C(NS(=O)(=O)c1cccc2nsnc12)c1ccccc1)c1ccccc1 (stereo not drawn),0
Cc1cc(Cn2cc3c4c(cccc42)[C@H](CC(C)C)N[C@H](C(=O)NCc2ccccn2)C3)no1,12.6µM
CCc1ccc(C(=O)N2C[C@@H](CO)[C@H](N(C)C)C2)cc1,0
Cc1ccccc1Cn1c(CN2CCCC(C)C2)nc2c1c(=O)n(C)c(=O)n2C (stereo not drawn),0
O=C(NCCN1CCCCC1)c1ccc(-c2nnc3ccc(NC(=O)C4CCC4)cn23)cc1,1.3µM
O=C(CCc1ccc(O)cc1)N[C@H]1CC[C@H](Nc2nccc(-c3cccnc3)n2)C1,11µM
Cn1cc(S(=O)(=O)N2CCCCC2)cc1C(=O)Nc1ccc(OC(F)(F)F)cc1,11µM
COc1ccc(-c2noc(-c3ccc(NC(C)c4ccccc4)c([N+](=O)[O-])c3)n2)cc1OC (stereo not drawn),0
CC1Oc2ccc(NS(=O)(=O)c3ccc(F)cc3)cc2CN(Cc2ccc(F)cc2)C1=O (stereo not drawn),0
CCOc1ccc(CN2CCc3nc(N4CCN(c5ncccn5)CC4)ncc3C2)cc1OC,7.9µM
SMILES,Pf Dd2 growth
COc1ccc(-c2nc3c(c(SCc4cc(C)ccc4C)n2)Cc2c(CO)cnc(C)c2O3)cc1,0
CCc1ccc(S(=O)(=O)c2nnn3c2nc(N2CCC(C(N)=O)CC2)c2cc(Cl)ccc23)cc1,0
Cc1nc(C(=O)N2CC[C@H](NC(=O)c3cnccn3)C[C@H]2C(=O)N[C@H](C)C(N)=O)cs1,0
Cc1nn(-c2ccc(F)cc2)c(Oc2ccc(F)cc2F)c1CCC(=O)N1CCCC1,0
CCNC(=O)N1CCc2c(c(-c3nncn3-c3ccccc3)nn2C)C1,0
CCOC(=O)c1cc(-c2ccccc2)n(CC(=O)Nc2cc(Cl)c(OC)cc2OC)c1C,0
CC1(COc2ccc(-c3nc(COc4ccccc4)no3)cn2)CCCNC1 (stereo not drawn),0
C=CCNc1ncnc2c1CCN(C(=O)Cc1c[nH]c(=O)[nH]c1=O)CC2,0
CCOc1ccccc1CNC(=O)c1cccn1-c1nnc(N2CCCCC2)s1,0
CCOc1ccccc1CN1CCC2(CCN(C(=O)NC3CCCC3)CC2)Oc2ccccc21,0
Cc1cc(C)cc(C(=O)N2CCN(C3CCN(CCC(C)C)C3=O)CC2)c1 (stereo not drawn),0
COCCOc1ccc2c(n1)CCN(C(=O)c1ccccc1OC)C2,0
CCCOc1ccc(/C=C/C(=O)Nc2sc3c(c2C(=O)OCC)CCC(C)C3)cc1OC (stereo not drawn),0
COc1ccc(C(=O)N2CC[C@@H]3CN(S(C)(=O)=O)[C@@H]3C2)c(OC)c1,0
CCOc1ccc(-c2cc3nc(C4CCN(C(=O)OC(C)(C)C)CC4)c(C(=O)Nc4cccc(Cl)c4C)cn3n2)cc1,5µM
Cc1ccc(OCCSc2nc3ccc(NC(=O)c4ccc(F)cc4)cc3s2)cc1,0
CN(C)CCNC(=O)C[C@@H]1CCNC[C@@H]1Cc1cc(-c2ccc(C(C)(C)C)cc2)on1,0
CCOC(=O)c1cnc2ccc(OC)cc2c1NCCc1ccc(OC)c(OC)c1,1µM
C[S+](=O)([O-])N1Cc2ccccc2CC2(CCCN(Cc3ccccn3)C2)C1 (stereo not drawn),0
CCc1ccccc1N(C)C(=O)c1cc2c(Cl)nc3ccc(C)cc3c2s1,0[5.79 µM]
CCN1C(=O)C(CC(=O)NC2CCCCCC2)Sc2ncccc21 (stereo not drawn),0
